# A selection: hits, their analogues and other compounds. The true share with any hit is near 2.2%.
# KLF5 inh – KLF5 expression inhibitors, primary screen, DLD-1 cells, luminescence | actives 0.23% (n = 290,000) | inhibition, % at 5 µM | DLD-1 KLF5 promoter-luciferase reporter;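 active = inhibition above a per-plate limit of that plate's mean compound inhibition plus 3 SD, cut at about 60% in these data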;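 also: 0% = DMSO wells and 100% = LY294002 at 200 µM; higher means less KLF5 promoter-driven luciferase light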
# APP transl inh – inhibitors of APP translation via 5'UTR reporter, primary screen, APP 5'UTR luciferase, SH-SY5Y cells. AID 1285, 2008. actives 0.82% (n = 190,000). SH-SY5Y APP 5'UTR-luciferase reporter, luminescence. inhibition, % at 2 µM;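 active = inhibition above a set limit, derived from the sample mean plus 3 SD, cut at about 45% in these data; inconclusive = one replicate passes the limit while the other fails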
# BaF3 parental – parental Ba/F3 cell viability inhibition, counter-screen for JAK2V617F inhibitor project, murine pro-B, CellTiter-Glo luminescence | CellTiter-Glo ATP luminescence | inhibition, % at 5.6 µM | actives 1.1% (n = 220,000) | AID 1486, 2009;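 active = inhibition above a per-campaign cutoff, the mean inhibition of all tested compounds plus 3 SD, cut at about 27% in these data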;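 also: 0% = DMSO wells and 100% = JAK Inhibitor I control wells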
# Ba/F3 V617F tox – reduced viability of JAK2V617F-dependent Ba/F3 cells, primary screen, JAK2V617F inhibitor project, cell-based, Ba/F3 EpoR-JAK2V617F, luminescence | ATP luminescence | inhibition, % at 5.6 µM | actives 1.1% (n = 220,000) | AID 1446, 2008;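 active = inhibition above the campaign mean plus 3 SD over all tested compounds, cut at about 24% in these data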;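 also: cytokine-independent growth of Ba/F3 cells driven by EpoR plus mutant JAK2; 0% = DMSO-treated cells and 100% = JAK inhibitor I control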
# aSyn 5UTR inh – MLPCN primary screen, SNCA 5' untranslated region. AID 1813, 2009. inhibition, % (tested at 7.5 µM). alpha-synuclein 5'UTR reporter, inhibitor activity. actives 0.82% (n = 300,000); in the data active = inhibition above about 60%; inconclusive = no clear call, values can overlap the other calls;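 also: H4 neuroglioblastoma cells stably carrying SNCA 5'UTR luciferase fusion; 0% = DMSO wells and 100% = positive control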
# IEC-6 tox – cytotoxicity in IEC-6 intestinal epithelial cells, primary screen, cytotoxicity control for KLF5 inhibitor project, cell-based, luminescence. IEC-6 cytotoxicity, luminescence viability. inhibition, % at 5 µM. actives 0.78% (n = 290,000). AID 1825, 2009; in the data active = inhibition above about 22%;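 also: 0% = plate median of test compound wells and 100% = cytotoxic reference compound wells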
# Numbers without * were called inactive; u = inconclusive; x = not tested or not shown.
SMILES,KLF5 inh,APP transl inh,BaF3 parental,Ba/F3 V617F tox,aSyn 5UTR inh,IEC-6 tox
CSc1cccc(NC(=S)N(CCC(C)C)C2CCN(C(C)C)CC2)c1,16.3,-22.5,1.8,-4.5,7.7,1.9
O=[N+]([O-])c1cc(Cl)ccc1Sc1cccc2cccnc12,-28.0,-18.9,3.4,-0.5,22.8,-2.1
O=C1C=C(N2CCCCC2)c2ccccc2C1=O,x,x,x,x,122.4*,x
COc1ccccc1N1CCN(C(=O)CN2C(=O)c3ccccc3S2(=O)=O)CC1,-27.2,x,-2.2,0.9,8.4,4.1
Cc1ccc(C(=O)NCCNS(=O)(=O)c2ccccc2)cn1,-18.6,x,x,x,-2.5,-2.2
CC1=CC(C)(C)N2C(=O)C3(N=C(N)NC(Nc4ccccc4)=N3)c3cc(C)cc1c32 (stereo not drawn),-8.2,-10.0,42.0*,44.3*,-21.2,13.8
O=[N+]([O-])c1ccc(Nc2ccccc2)c2nonc12,-24.6,x,x,x,10.7,2.3
COc1ccc2[nH]c(C(=O)N/N=C/c3ccccc3OC)cc2c1,28.7,x,x,x,-119.0,5.4
CCOc1cc(N2CCOCC2)c(OCC)cc1NC(=O)c1cc(-c2ccco2)nc2ccccc12,-11.7,48.8*,7.7,0.7,113.9*,1.5
NNc1nc2sc3c(c2c(=O)n1Cc1ccccc1)CCC3,17.2,x,33.7*,47.3*,-6.1,7.8
NC(=S)N=Nc1ccc(NN=C(N)N)cc1,-7.3,x,x,x,68.4*,-7.4
COc1ccc(OC)c(N=C(N)N=C(N)N)c1,13.9,3.3,0.8,0.2,12.8,3.8
O=C(N1CCOCC1)N1CCN(C(=O)N(c2ccccc2)c2ccccc2)CC1,-13.7,57.0*,1.0,-2.1,23.9,-2.4
CCCCOc1ccc([N+](=O)[O-])cc1C(=O)O,-31.4,1.9,1.0,3.6,22.3,-1.7
Cc1cc(C)c2c(c1)/C(=N/NS(=O)(=O)c1ccccc1)CCC2,-21.5,17.7,0.3,-3.3,17.6,6.2
CCOc1ccc(/C=C2\SC(=S)N(CCCC(=O)NCCCN3CCOCC3)C2=O)cc1,0.1,x,x,x,84.4*,0.0
O=C(CCCN1C(=O)/C(=C/c2ccc3c(c2)OCO3)SC1=S)Nc1ccc(C(=O)O)cc1,10.4,x,x,x,101.6*,3.1
O=C(COC(=O)c1nc(Cl)ccc1Cl)Nc1ccc2[nH]c(=O)[nH]c2c1,x,x,x,x,0.3,x
O=C1CN(C(=O)c2ccc(Cl)c([N+](=O)[O-])c2)c2ccccc2N1,-34.0,x,x,x,-46.4,4.0
O=C1CC(c2ccccc2)Cc2nc3ncnn3cc21 (stereo not drawn),52.6,4.3,80.2*,77.2*,-3.3,5.1
CCOc1cc(N2CCOCC2)c(OCC)cc1NC(=O)COc1ncnc2ccccc12,-33.9,16.9,3.2,-0.1,23.7,1.9
CC1CCCC(C)N1CCCNC(=O)c1cc2c(s1)-c1ccccc1OC2 (stereo not drawn),-10.9,x,x,x,69.9*,2.1
COCC(C)n1c(SCc2nc3ccccc3c(=O)[nH]2)nc2ccccc2c1=O (stereo not drawn),-21.9,-11.4,7.3,4.4,37.3,33.6*
CCOc1ccc(-n2nc3ccc(N)cc3n2)cc1,-74.2,x,x,x,73.2*,2.5
CN(C)CCCN(Cc1ccccc1)C(=S)Nc1ccc(F)c(Cl)c1,-32.1,-11.9,29.2*,33.5*,-21.2,-2.4
SMILES,KLF5 inh,APP transl inh,BaF3 parental,Ba/F3 V617F tox,aSyn 5UTR inh,IEC-6 tox
Cc1ccc(S(=O)(=O)N2CCC(N3CCC(C)CC3)CC2)cc1,2.9,x,x,x,-9.4,-6.2
CC(=O)Nc1nc2ccccc2n1CCOc1ccccc1Cl,-8.5,-29.0,5.0,-0.1,73.3*,15.7
O=S(=O)(Nc1nc2ccccc2nc1N1CCc2ccccc2C1)c1ccc(Br)cc1,-53.8,-64.3,12.3,6.7,x,8.2
CCCCOC(=O)c1c(C)oc2ccc(NS(=O)(=O)c3ccc4c5c(cccc35)C(=O)N4)cc12,-16.8,-8.1,-1.7,-3.7,0.9,-1.3
COc1ccc(Cn2c(C3CCCCC3)nc3c(c(=O)c4ccccc4n3C)c2=O)cc1,-4.3,x,-1.1,0.5,32.4,4.6
CC(=O)Nc1nc2ccccc2n1Cc1ccccc1C,0.3,-2.5,-0.1,0.7,66.6*,10.6
CC(=O)c1sc2c(c1OC(=O)c1ccc(Cl)cc1Cl)c(=O)n(-c1ccccc1)c(=S)n2-c1ccccc1,9.1,x,2.4,5.1,100.6*,-1.1
O=C(NC1CC1)c1ccc(-c2nc3ccccc3s2)s1,34.9,-82.6,3.1,1.1,96.3*,11.1
CS(=O)(=O)N(CC(=O)NC1CCCCC1)Cc1ccc(F)cc1,-8.2,-0.8,-0.8,1.9,0.1,-1.6
Cc1ccccc1C(=O)Nc1cccc(NC(=O)Cn2cnc3c(=O)n(C)c(=O)n(C)c32)c1,8.4,13.4,42.3*,68.1*,52.1,-3.9
COc1cccc(COC(=O)C2CC(=O)N(Cc3ccc(C)cc3)C2)c1OC (stereo not drawn),x,x,x,x,-1.4,x
COc1cc(/C=N/NC(=O)Cc2ccc(Br)cc2)cc(OC)c1O,-9.1,-12.0,-0.8,-5.0,1.6,-1.7
CC(C)C[C@H](NC(=O)c1nc[nH]c1C(=O)N1CCN(C(=O)OC(C)(C)C)CC1)C(=O)OC(C)(C)C,31.0,51.7*,-2.6,3.1,-8.9,-4.0
CCCC(=O)Nc1ccc(C(=O)NNC(=O)COc2ccc(Br)c(C)c2)cc1,-21.3,49.5*,0.1,1.5,9.1,6.4
O=[N+]([O-])c1ccc2[nH]c3nc4ccccc4nc3c2c1,-13.0,x,42.8*,36.3*,-11.0,8.9
COc1ccc(C(=O)Nn2c(SCc3cccc([N+](=O)[O-])c3)nc3ccccc3c2=O)cc1,-103.3,-94.2,3.3,-1.1,66.2*,10.3
CCCc1cc(N2CCCC(C(=O)Nc3c(OC)cccc3OC)C2)n2ncnc2n1 (stereo not drawn),-6.9,50.3*,3.1,-4.5,26.6,4.5
Cc1ccc(S(=O)(=O)n2cnc3ccccc32)cc1[N+](=O)[O-],-7.8,x,x,x,-27.4,4.4
CCC(=O)NC(=S)NNC(=O)c1ccc(OC)cc1,-22.6,-12.4,4.5,1.8,18.9,-0.4
CCCCN1/C(=C/c2cccc[n+]2C)Sc2cc(NC(C)=O)ccc21,-25.5,x,x,x,-4.8,-4.0
CCc1ccccc1Nc1ncnc2ccccc12,-39.0,x,x,x,-7.2,0.1
CCn1c(C)cc(/C=C2/NC(=O)N(c3ccccc3)C2=O)c1C,-69.8,-89.1,1.9,39.9*,-153.1,-1.8
O=C(/C=C/c1ccccc1Cl)Nc1ccc(-c2nnc3n2CCCCC3)cc1,0.2,-15.6,4.3,-1.7,-25.1,-2.2
Cc1ccc(S(=O)(=O)/N=C2/C=C(Sc3ncn[nH]3)C(=O)c3ccccc32)c(C)c1,-2.1,65.5*,14.5,53.8*,x,7.2
CCn1c(SCc2ccccc2Cl)nc2nc3c(cc2c1=O)CCCC3,-34.5,70.3*,4.6,2.1,0.3,-4.0
CCCCn1cnc2c(c(-c3ccccc3)c(-c3ccccc3)n2Cc2ccco2)c1=N,29.3,x,-6.3,5.8,31.3,-2.4

# Assay outcomes: PubChem, several laboratories
